FMDV inh: foot and mouth disease virus antiviral activity; Potency, µM (titrated, usually from 57.9 µM), without a hit: at the top dose activity change, negative = inhibition, actives largely listed as inhibitors; FMDV antiviral cell-based qHTS; actives 1.2% (n = 410,000); AID 1159524; calls by dose curve; tested in HEK293T cells; note: read-out not given here; potency is the fitted concentration of half-maximal effect; % is set by controls: 0 for no effect and ±100 for the full control effect; nearly all actives have a fitted effect of over 45% in size
Lassa entry inh: blocks Lassa virus binding to or entry into cells; Lassa virus pseudotype entry inhibition, cell reporter; Potency, µM (top dose mostly 37.9 µM), inactives show at the top dose activity change, negative = inhibition, hits mostly inhibitors; actives 1.2% (n = 300,000); AID 540256; calls by dose curve; tested in HEK293 cells; note: potency is the fitted concentration of half-maximal effect; % is set by controls: 0 for no effect and ±100 for the full control effect; nearly all actives have a fitted effect of over 50% in size
Cycloheximide cs: affects cycloheximide protein synthesis inhibition readout, counter-screen | actives 12% (n = 300,000) | AID 2314 | cell reporter, cycloheximide protein synthesis inhibition counterscreen | max response, %; in the data active = max response mostly above about 13%, no sharp cut-off; inactive = mostly below about 14%; note: read at 38.3 µM for the half of the compounds with a filed dose; 0% is about no effect
MARV entry inh: blocks Marburg virus binding to or entry into cells. Marburg virus pseudotyped entry inhibition, cell reporter. Potency, µM (titrated, usually from 37.8 µM), without a hit: at the top dose activity change, negative = inhibition, hits mostly inhibitors. actives 1.8% (n = 300,000); calls by dose curve; tested in HEK293 cells; note: potency is the fitted concentration of half-maximal effect; % is set by controls: 0 for no effect and ±100 for the full control effect
Shiga toxin inh: Shiga toxin inhibition | Vero cells, Shiga toxin protein synthesis inhibition reporter | inhibition, % at 38.7 µM | actives 9.2% (n = 290,000); in the data active = inhibition mostly above about 28%, no sharp cut-off; inactive = mostly below about 43%; note: 0% is about no effect
HCV inhibitor: inhibitors of hepatitis C virus infection | Huh7.5.1 HCVcc-Cre infection, luciferase reporter, 44 h | Potency, µM (series often up to 41.8 µM), inactives show top-dose activity change, negative = inhibition, actives largely listed as inhibitors | actives 3.4% (n = 340,000); active = well fitted inhibition curve with a large enough effect; inconclusive = small, poorly fitted or top-dose-only effect, or another doubt; inactive = no such curve, though single readings can be large or run the other way; note: potency is the fitted concentration of half-maximal effect; % is set by controls: 0 for no effect and ±100 for the full control effect
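Whole-lifecycle infectious HCVcc-Cre system; cells 1,000/well, compound then virus (~0.5 moi) added 4 h after plating, 44 h culture. Luciferase read 15 sec following 15 min substrate incubation, room temp.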
Active calls of the source: *; ? = inconclusive; nt = no result given; + = active, no number; [ ] = another dose, or the depositor's remark. In the library only some 13% were active in any assay of this set; here they are far more common.

SMILES	FMDV inh	Lassa entry inh	Cycloheximide cs	MARV entry inh	Shiga toxin inh	HCV inhibitor
COCCNc1ccc([N+](=O)[O-])cc1C(=O)NC1CCCc2ccccc21 (stereo not drawn)	-13%	6%	-3	?	2	13µM*
N#Cc1ccc(-n2nccc2-c2cnc3n(c2=O)CCS3)cc1	16%	0%	26*	16%[46.1 µM]	2	4%
CCOc1ccc(-n2nc3ccc(NC(=O)CC)cc3n2)cc1	44%	?	31*	24%	55*	?
O=C(COC(=O)c1cc(Cl)ccc1O)c1ccc2c(c1)OCO2	18%	-1%	nt	?	nt	-5%
Cn1c(=O)[nH]c(=O)c2[nH]cnc21	1%	nt	nt	nt	nt	nt
Cc1ccc2nc(NCc3ccccc3)c(C=NCc3ccccc3)c(=O)n2c1	5%	-2%	2	6%	14	?
CCN(C(=O)COC(=O)c1[nH]c(C)c(C(C)=O)c1C)c1c(N)n(Cc2ccccc2)c(=O)[nH]c1=O	-20%	nt	nt	nt	nt	?
O=C(c1ccc2snnc2c1)N1CCN(c2ccccn2)CC1	-3%	1%	-7	1%	-16	14%
O=C(CCNS(=O)(=O)c1ccc(Cl)cc1)OCC(=O)c1ccc[nH]1	2%	8%	1	-10%[46.1 µM]	-3	-3%
Cc1nc(COc2ccccc2Cl)sc1-c1ccnc(N)n1	12%	-6%	19*	?	49*	?
Cc1cccc(NC(=O)c2ccc(OC3CSC3)cc2)c1	-9%	?	43*	?	62*	8%
COC(=O)c1c(NC(=S)NNS(=O)(=O)c2ccc(OC)cc2OC)sc2c1CCCCCC2	-19%	0%	-3	?	22	3%
CCOc1ccc(NC(=O)CNC(=O)c2ccco2)cc1	57%	nt	18*	nt	16	-3%
COCCOc1ccc(C(F)(F)F)cc1NC(=O)c1ccc(F)cc1	-22%	-4%	-2	?	7	11%
CCN(CC)CCN(Cc1cc2cc3c(cc2[nH]c1=O)OCCO3)C(=S)NCC(C)C	-10%	?	2	11µM*	-2	?
CC1=C(O)C(=O)C=C2C1=CC=C1[C@]2(C)CC[C@@]2(C)C3C[C@](C)(C(=O)O)CC[C@@]3(C)CC[C@@]12C (stereo partly drawn)	4µM*	nt	nt	nt	nt	nt
Cn1c(N/N=C/c2cccs2)nc2c1c(=O)n(Cc1ccccc1)c(=O)n2C	?	1%	3	?	-6	?
Cc1cccc(C2c3[nH]c4ccccc4c3CCN2C(=O)c2nn(C)c(=O)c3ccccc23)n1 (stereo not drawn)	?	11µM*	-2	?	-4	?
CC(C)n1cnc2cc(NCc3ccco3)ccc21	23%	24%	41*	?	72*	-7%
COc1cccc(C(=O)c2cn(CC(=O)Nc3cccc(C)c3C)c3nc(C)ccc3c2=O)c1	0%	-2%[46.1 µM]	nt	nt	nt	nt
CCOC(=O)c1c(C)[nH]c(N=Nc2ccc(OC)cc2)c1C	19%	nt	35*	nt	85*	-22%
CC(=O)OC[C@H]1O[C@H](CC=NO[C@H](C)c2cn([C@H](CO)Cc3ccccc3)nn2)C=C[C@@H]1OC(C)=O	nt	-21%[14.3 µM]	nt	13%[14.2 µM]	nt	nt
COc1cc(NC(=O)c2cc3nc(C)cc(C)n3n2)c(OC)cc1Cl	31%	?	53*	6%	62*	?
CCC(C)Sc1nc2c(c(=O)[nH]1)C(c1cccs1)C1=C(CCCC1=O)N2 (stereo not drawn)	-28%	nt	11	nt	-3	-2%
O=C(Nc1cccc(S(=O)(=O)N2CCOCC2)c1)c1ccc2ccccc2n1	-7%	nt	30*	nt	34	?
SMILES	FMDV inh	Lassa entry inh	Cycloheximide cs	MARV entry inh	Shiga toxin inh	HCV inhibitor
Cc1ccc(C(=O)Nc2cc(Cl)ccc2OC(=O)c2ccc(C)cc2)cc1	nt	nt	36*	3%	98*	nt
O=C1C=C(NC2CCCCC2)CCC1	-4%	nt	nt	nt	nt	31%
COc1cc(OC)cc(C(=O)Nc2ccc(-c3nc4ccccc4s3)cc2C)c1	7%	-1%[46.1 µM]	nt	8%[46.1 µM]	nt	nt
CC1CCN(c2oc(-c3cccs3)nc2S(=O)(=O)c2ccc(Cl)cc2)CC1	9%	?	nt	-18%[46.1 µM]	nt	nt
CC(=O)Nc1cccc(-n2nnc(SCC(N)=O)n2)c1	-4%	nt	-1	nt	-3	-11%
O=C(N/N=C/c1cccnc1)c1ccc(O)cc1	3%	?	19*	-2%[46.1 µM]	40	-1%
CC(=O)Nc1cccc(-n2nnc(SCC(=O)c3ccccc3)n2)c1	47%	nt	49*	nt	61*	?
O=C(CCCOC(=O)c1ccc(O)cc1O)c1ccccc1	8%	nt	nt	nt	nt	-22%
Cc1cc(C)c2oc(-c3ccc(NC(=O)c4cc(Br)ccc4Cl)cc3)nc2c1	-19%	10%[46.1 µM]	nt	nt	nt	nt
COc1ccc(/C=C/C(=O)C(C)(C)C)cc1OC	-4%	nt	16*	nt	12	1%
O=C1C=CC(=O)N1Cc1cccnc1	16%	14%[46.1 µM]	nt	9%[46.1 µM]	nt	15%
COc1cc(C2CC(=O)c3c([nH]c(C(=O)OC4CCCCC4)c3C)C2)cc(OC)c1OC (stereo not drawn)	11µM*	6.3µM*	nt	nt	nt	nt
CCOC(=O)/C(N=Nc1c(C)n(C)n(-c2ccccc2)c1=O)=C(\C)O	-7%	1%	-4	7%	-15	12%
COc1ccc2nc(NC(=O)CC3Oc4ccccc4NC3=O)sc2c1 (stereo not drawn)	1%	-9%	9	?	29	-18%
CC(C)(C)C(=O)Nc1ccc(C(=O)OC2CCCCC2)cc1	nt	?	50*	?	102*	?
CC(C)(C)c1nc2c(C#N)c(-c3ccc(Cl)cc3)ccn2n1	?	-24%	25*	?	57	-27%
N/C(=N\OC(=O)C12CC3CC(CC(C3)C1)C2)c1cccnc1	nt	3%	19*	-4%	17	?
CC1=NN(C(N)=S)C(=O)C1N=Nc1cccc(Cl)c1 (stereo not drawn)	34%	nt	44*	nt	79*	5%
CC(C)C1N=C(c2ccc3c(c2)OCO3)CC(c2ccccc2O)N1 (stereo not drawn)	14%	nt	39*	nt	79*	?
COc1cccc(NC(=O)c2ccc3c(c2)C(=O)N(CC2CCCO2)C3=O)c1 (stereo not drawn)	16%	nt	30*	nt	40	-1%
CC(=O)[C@@]1(O)CCC2C3C=CC4=CC(=O)CC[C@]4(C)C3CC[C@@]21C (stereo partly drawn)	-21%	nt	nt	nt	nt	10%
COc1ccc(C(=O)O/N=C(\N)c2ccc(Cl)cc2)cc1	52%	nt	37*	nt	88*	?
C[C@@H]1CN([C@H](C)CO)C(=O)CCCn2nncc2CO[C@H]1CN(C)Cc1ccc(Oc2ccccc2)cc1	-25%	nt	nt	nt	nt	nt
